The structures appear in SMILES notation. Active and inactive are the calls of the source. How the calls were made is not given here.

The inhibition is the change of the read-out against control, counted positive when it falls.

Botulinum neurotoxin type A (Clostridium botulinum), sequence (P0DPI0 whole entry, looked up): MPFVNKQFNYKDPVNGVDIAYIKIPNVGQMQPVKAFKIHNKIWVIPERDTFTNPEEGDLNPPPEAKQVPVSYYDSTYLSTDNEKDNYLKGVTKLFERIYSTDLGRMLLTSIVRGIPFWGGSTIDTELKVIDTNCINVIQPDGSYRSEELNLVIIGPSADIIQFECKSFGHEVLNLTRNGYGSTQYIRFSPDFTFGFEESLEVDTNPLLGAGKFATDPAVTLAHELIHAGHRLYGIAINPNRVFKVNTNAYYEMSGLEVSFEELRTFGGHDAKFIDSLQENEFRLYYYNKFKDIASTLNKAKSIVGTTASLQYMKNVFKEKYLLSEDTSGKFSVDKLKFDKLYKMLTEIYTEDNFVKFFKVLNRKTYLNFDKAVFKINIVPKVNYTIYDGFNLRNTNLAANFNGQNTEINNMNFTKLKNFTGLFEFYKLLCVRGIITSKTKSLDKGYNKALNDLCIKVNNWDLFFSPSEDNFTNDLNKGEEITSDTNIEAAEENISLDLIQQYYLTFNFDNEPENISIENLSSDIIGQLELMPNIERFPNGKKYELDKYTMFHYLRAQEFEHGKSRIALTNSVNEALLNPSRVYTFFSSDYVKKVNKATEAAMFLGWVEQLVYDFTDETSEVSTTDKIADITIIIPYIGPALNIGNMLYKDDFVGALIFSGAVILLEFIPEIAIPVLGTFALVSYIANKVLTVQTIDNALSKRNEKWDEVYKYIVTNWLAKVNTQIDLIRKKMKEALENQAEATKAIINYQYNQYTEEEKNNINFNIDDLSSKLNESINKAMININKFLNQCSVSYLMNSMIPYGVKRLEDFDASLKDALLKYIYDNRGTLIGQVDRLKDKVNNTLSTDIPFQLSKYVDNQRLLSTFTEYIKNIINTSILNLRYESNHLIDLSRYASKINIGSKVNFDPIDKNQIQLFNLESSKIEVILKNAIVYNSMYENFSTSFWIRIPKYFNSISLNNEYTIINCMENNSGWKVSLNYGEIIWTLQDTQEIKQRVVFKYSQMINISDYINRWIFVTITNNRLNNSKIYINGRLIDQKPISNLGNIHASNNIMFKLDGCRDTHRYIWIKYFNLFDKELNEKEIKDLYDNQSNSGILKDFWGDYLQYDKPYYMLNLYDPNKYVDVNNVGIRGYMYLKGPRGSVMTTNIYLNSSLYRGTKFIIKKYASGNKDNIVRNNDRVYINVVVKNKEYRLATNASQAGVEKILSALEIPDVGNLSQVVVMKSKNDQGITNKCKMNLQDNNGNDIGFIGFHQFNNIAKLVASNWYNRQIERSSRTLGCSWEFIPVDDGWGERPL

The subject of the first test is Botulinum neurotoxin type F light chain protease (Clostridium botulinum). Put plainly: Botulinum neurotoxin type F light chain protease inhibition, multiplex microsphere flow cytometry, validation set (AID 588459). Conditions: multiplex microsphere protease substrate cleavage assay, at 10 µM, stronger effect = higher value. A general note: Flow cytometry measures light scatter and fluorescence of single cells or particles in a stream.
Turning to `Cc1ccc(S(=O)(=O)N[C@@H](C)C(=O)N2CCC(C(=O)N3CCC[C@H]3C(=O)O)CC2)cc1`, the inhibition was 1.9% (inactive).
Still for that read-out and setting: under `O=P(O)(O)CP(=O)(O)O` stands -9% (inactive); under `NC(=O)c1ncn([C@@H]2O[C@H](CO)[C@@H](O)[C@H]2O)c1O`, -1.3% (inactive); under `O=C(NCCc1ccccc1)C1CCN(C2CCN(Cc3ccco3)CC2)CC1`, -0.8% (inactive).
The same measure, in the same setting: under `COc1ccc(N2C(=O)C3C(C2=O)C(C(=O)c2ccccc2)N2CCCC32)cc1` (stereo not given) stands 1.6% (inactive); under `CC(C)(Sc1cc(C(C)(C)C)c(O)c(C(C)(C)C)c1)Sc1cc(C(C)(C)C)c(O)c(C(C)(C)C)c1`, 0% (inactive); under `CC(=O)CCc1c(C)c2cccc(C)c2[nH]c1=O`, 4.3% (inactive).
For `CCOc1ccc2ccccc2c1CNc1nnnn1C`, the inhibition is -0.1% (inactive).
For the molecule `CC(=O)OCC#CCSc1nc2ccccc2n1C`, the inhibition was 0.7% (inactive).
Still for that read-out and setting: under `CCCCC[C@H](O)/C=C/[C@@H]1[C@@H](C/C=C\CCCC(=O)OC)[C@@H](O)C[C@H]1O` stands -3.3% (inactive); under `COc1ccc(N2C(=O)[C@@H]3[C@H](C2=O)[C@H]2c4ccccc4C=CN2[C@@H]3C(C)=O)cc1`, -2.1% (inactive); under `Cc1cccc(C(=O)c2cccc(C)c2)c1`, -4.8% (inactive).
Same read-out and setting: under `CCCN1C[C@H](CSC)C[C@@H]2c3cccc4[nH]cc(c34)C[C@H]21` stands -8.5% (inactive); under `CC1(C)CC(CNCCC(c2ccc(F)cc2)c2ccco2)CCO1` (stereo not given), 0.9% (inactive); under `COc1cc2c(cc1OC)-c1cc(NC3CCCCCC3)nc(=O)n1CC2`, -2.3% (inactive).
The same measure, in the same setting: to `COC(=O)c1ccc(C(=O)OC)c(NC(=O)C(C)C)c1` belongs -0.3% (inactive).
With `O=C(c1ccco1)N1CCCN(Cc2nc(-c3ccc4c(c3)OCO4)no2)CC1`, the inhibition was 1% (inactive).
With `COc1cc(/C=C/C(=O)N2CCCC2)cc(OC)c1OC`, the inhibition was -1.5% (inactive).
With `Oc1ccc(Oc2ncc(Cl)cc2Cl)cc1`, the inhibition is 1.4% (inactive).
For `Cc1ncc(C(=O)O)c(C(=O)O)c1N`, the inhibition was 0.4% (inactive).
Consider `COc1cc(-c2nnc(-c3cccs3)o2)cc(OC)c1OC`, for which the inhibition is 1.3% (inactive).
On the same count and under the same terms, to `COc1ccc2c(c1)[N+](C)(C)C(C)(C)C=C2C` belongs -0.4% (inactive); to `Cc1ccc(/C(=C\CN2CCCC2)c2ccccn2)cc1`, -2% (inactive).
The same measure, in the same setting: to `CNCCC=C1c2ccccc2CCc2ccccc21` belongs -4.9% (inactive).
Same read-out and setting: under `O=C1C=CC(=O)C(C2=C3C(=O)N(CCc4ccccc4)CC(=O)N3CCC2)=C1` stands 1.8% (inactive).
Turning to `Cc1ccc2c(c1)C1CN(C)CCC1N2S(=O)(=O)c1ccc(Oc2ccc([N+](=O)[O-])cc2)cc1` (stereo not given), the inhibition is 2.6% (inactive).
Still for that read-out and setting: under `O=C(CN1C(=O)/C(=C/c2cccc(Br)c2)SC1=S)Nc1cccnc1` stands 1.8% (inactive); under `CCC(=O)c1ccc(OCc2ccc(C(=O)OC)cc2)cc1`, -1.6% (inactive); under `CN1CCCN=C1COC(=O)C(O)(c1ccccc1)C1CCCCC1` (stereo not given), -1.4% (inactive).
As to `CC1(C)CC(=O)C(C2(O)C(=O)Nc3ccccc32)CO1` (stereo not given), the inhibition is -0.1% (inactive).
The same measure, in the same setting: under `COc1ccc2[nH]c(=O)c3c(c2c1)OC(C)(C)C=C3` stands 1.1% (inactive); under `Cc1ccc(Nc2ncccc2C(=O)O)cc1C`, 0.8% (inactive).
The same measure, in the same setting: to `Cc1oc2c(C)c3oc(=O)c4c(c3cc2c1C)CCCC4` belongs 0.8% (inactive); to `CC(C)CN1CCN(Cc2cccn2-c2ccccn2)CC1CCO` (stereo not given), -0.4% (inactive).
Regarding `CC1=CC(C)(C)N2C(=O)C3(NCCc4c3[nH]c3ccccc43)c3cc(C)cc1c32` (stereo not given), the inhibition is -0.9% (inactive).
Still for that read-out and setting: under `CS(=O)c1ccccc1O` (stereo not given) stands 1.4% (inactive); under `CC(C)CCOCC(=O)Nc1cccc(C(=O)O)c1`, 2.9% (inactive).
Still for that read-out and setting: to `Cc1ccsc1/C=C/C1=NCCCN1C` belongs -0.9% (inactive); to `Cc1oncc1C(=O)Nc1ccc(C(F)(F)F)cc1`, 0.9% (inactive); to `CCOC(=O)C1C(=O)CC(C)(O)C(C(=O)OCC)C1/C=C/c1ccccc1` (stereo not given), 1.1% (inactive).

The next test has as its target Botulinum neurotoxin type A (Clostridium botulinum) (UniProt P0DPI0). Put plainly: BoNT/A light chain protease inhibitors, biochemical, multiplex microsphere flow cytometry, validation set (AID 588460). Conditions: at 10 µM, stronger effect = higher value.
As to `Cc1ccc(S(=O)(=O)N[C@@H](C)C(=O)N2CCC(C(=O)N3CCC[C@H]3C(=O)O)CC2)cc1`, the inhibition is 1% (inactive).
On the same count and under the same terms, to `O=P(O)(O)CP(=O)(O)O` belongs -3% (inactive).
On the same count and under the same terms, to `NC(=O)c1ncn([C@@H]2O[C@H](CO)[C@@H](O)[C@H]2O)c1O` belongs -1.9% (inactive); to `O=C(NCCc1ccccc1)C1CCN(C2CCN(Cc3ccco3)CC2)CC1`, -0.7% (inactive); to `COc1ccc(N2C(=O)C3C(C2=O)C(C(=O)c2ccccc2)N2CCCC32)cc1` (stereo not given), -0.2% (inactive).
Consider `CC(C)(Sc1cc(C(C)(C)C)c(O)c(C(C)(C)C)c1)Sc1cc(C(C)(C)C)c(O)c(C(C)(C)C)c1`, for which the inhibition was -2.2% (inactive).
Still for that read-out and setting: under `CC(=O)CCc1c(C)c2cccc(C)c2[nH]c1=O` stands 0.8% (inactive).
As for `CCOc1ccc2ccccc2c1CNc1nnnn1C`, the inhibition was -1.2% (inactive).
For the molecule `CC(=O)OCC#CCSc1nc2ccccc2n1C`, the inhibition was -0.6% (inactive).
Still for that read-out and setting: to `CCCCC[C@H](O)/C=C/[C@@H]1[C@@H](C/C=C\CCCC(=O)OC)[C@@H](O)C[C@H]1O` belongs -1% (inactive); to `COc1ccc(N2C(=O)[C@@H]3[C@H](C2=O)[C@H]2c4ccccc4C=CN2[C@@H]3C(C)=O)cc1`, -0.4% (inactive).
Same read-out and setting: under `Cc1cccc(C(=O)c2cccc(C)c2)c1` stands -0.8% (inactive).
On the same count and under the same terms, to `CCCN1C[C@H](CSC)C[C@@H]2c3cccc4[nH]cc(c34)C[C@H]21` belongs -1.6% (inactive); to `CC1(C)CC(CNCCC(c2ccc(F)cc2)c2ccco2)CCO1` (stereo not given), -1.4% (inactive); to `COc1cc2c(cc1OC)-c1cc(NC3CCCCCC3)nc(=O)n1CC2`, -1.4% (inactive).
As to `COC(=O)c1ccc(C(=O)OC)c(NC(=O)C(C)C)c1`, the inhibition is -1.3% (inactive).
Still for that read-out and setting: to `O=C(c1ccco1)N1CCCN(Cc2nc(-c3ccc4c(c3)OCO4)no2)CC1` belongs 0% (inactive); to `COc1cc(/C=C/C(=O)N2CCCC2)cc(OC)c1OC`, 0.4% (inactive).
Still for that read-out and setting: to `Oc1ccc(Oc2ncc(Cl)cc2Cl)cc1` belongs -0.7% (inactive); to `Cc1ncc(C(=O)O)c(C(=O)O)c1N`, -0.1% (inactive).
The same measure, in the same setting: under `COc1cc(-c2nnc(-c3cccs3)o2)cc(OC)c1OC` stands 1.7% (inactive); under `COc1ccc2c(c1)[N+](C)(C)C(C)(C)C=C2C`, 0.1% (inactive); under `Cc1ccc(/C(=C\CN2CCCC2)c2ccccn2)cc1`, 0.3% (inactive).
Take `CNCCC=C1c2ccccc2CCc2ccccc21`: the inhibition was 0.2% (inactive).
Still for that read-out and setting: to `O=C1C=CC(=O)C(C2=C3C(=O)N(CCc4ccccc4)CC(=O)N3CCC2)=C1` belongs -0.3% (inactive); to `Cc1ccc2c(c1)C1CN(C)CCC1N2S(=O)(=O)c1ccc(Oc2ccc([N+](=O)[O-])cc2)cc1` (stereo not given), 0.4% (inactive).
Still for that read-out and setting: under `O=C(CN1C(=O)/C(=C/c2cccc(Br)c2)SC1=S)Nc1cccnc1` stands -0.3% (inactive); under `CCC(=O)c1ccc(OCc2ccc(C(=O)OC)cc2)cc1`, 0.7% (inactive).
In the case of `CN1CCCN=C1COC(=O)C(O)(c1ccccc1)C1CCCCC1` (stereo not given), the inhibition was -0.9% (inactive).
On the same count and under the same terms, to `CC1(C)CC(=O)C(C2(O)C(=O)Nc3ccccc32)CO1` (stereo not given) belongs -1.6% (inactive).
As for `COc1ccc2[nH]c(=O)c3c(c2c1)OC(C)(C)C=C3`, the inhibition was 0.3% (inactive).
Still for that read-out and setting: under `Cc1ccc(Nc2ncccc2C(=O)O)cc1C` stands -0.2% (inactive); under `Cc1oc2c(C)c3oc(=O)c4c(c3cc2c1C)CCCC4`, -0.2% (inactive); under `CC(C)CN1CCN(Cc2cccn2-c2ccccn2)CC1CCO` (stereo not given), -0.5% (inactive).
Same read-out and setting: to `CC1=CC(C)(C)N2C(=O)C3(NCCc4c3[nH]c3ccccc43)c3cc(C)cc1c32` (stereo not given) belongs -2.5% (inactive).
For the molecule `CS(=O)c1ccccc1O` (stereo not given), the inhibition was 0% (inactive).
Still for that read-out and setting: to `CC(C)CCOCC(=O)Nc1cccc(C(=O)O)c1` belongs 0% (inactive); to `Cc1ccsc1/C=C/C1=NCCCN1C`, 1.6% (inactive).
With `Cc1oncc1C(=O)Nc1ccc(C(F)(F)F)cc1`, the inhibition is 0.7% (inactive).
`CCOC(=O)C1C(=O)CC(C)(O)C(C(=O)OCC)C1/C=C/c1ccccc1` (stereo not given): the inhibition was 1% (inactive).

The values are drawn from PubChem BioAssay.
